Source: PubChem BioAssay AID588335 (The Scripps Research Institute Molecular Screening Center, 2011)
In all, about 360,000 compounds went through this assay and about 4,500 (1.2%) were called active. For the sample, actives were picked, then their nearest neighbours and some compounds at random. Unmarked numbers belong to inactive results. Rule as the data show it: active = inhibition above about 30%; inactive = the rest.

assay: GDH-TPI coupling enzyme inhibitors, primary screen, artefact control for M. tuberculosis FBA inhibitor project, biochemical, absorbance, full deck (AID 588335); conditions: GDH-TPI coupled enzyme counterscreen, NADH absorbance; at 4.8 µM; active compounds read high;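 also: 0% = DMSO wells and 100% = wells lacking the enzyme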

Point of comparison: `COc1ccc(C2/C(=C(/O)c3ccc(OC(C)C)cc3)C(=O)C(=O)N2CCCN2CCOCC2)cc1` (configuration not stated), inhibition 11.5%. Against it:
- CCOC(=O)c1sc(N(Cc2ccccc2)C(=O)CN2C(=O)CN(C)C2=O)nc1C — lower, -10.6%
- CC(C)(C)C1CCC(OC(=O)CCC(=O)Nc2ccccc2)CC1 (configuration not stated) — lower, -9.56%
- CCCCn1c(N)c(N2CCOCC2)c(=O)n(CC(=O)NCCc2ccccc2)c1=O — lower, 8.07%
- NS(=O)(=O)c1ccc(NC2=CC(c3ccc(F)cc3)N(c3ccc(S(N)(=O)=O)cc3)C2=O)cc1 (configuration not stated) — lower, 4.35%
- CC(=O)C1=C(O)C(=O)N(c2ccc(Br)cc2)C1c1ccc([N+](=O)[O-])cc1 (configuration not stated) — higher, 21.6%
- CCCSC1=C(C#N)C(c2ccccc2C)C(C(=O)OC)C(=O)N1 (configuration not stated) — lower, 3.67%
- CC1CCC2(CC1)NC(=O)N(Cc1nnc(-c3cccs3)o1)C2=O (configuration not stated) — lower, -10.1%
- COc1cc2c(cc1OC)/C(=C/C(=O)c1ccc(NC(C)=O)cc1)NCC2 — higher, 14%
- CC1(C)Cc2ccccc2/C(=C/C(=O)c2ccccc2)N1 — lower, 4.27%
- CCOC(=O)c1c(CC(C)C)csc1/N=C/C1=C(O)CCCC1=O — lower, -3.83%
- CCOC(=O)c1c(/N=C/c2cc(C)ccc2O)sc2c1CCC2 — lower, 9.89%
- CCCCOc1ccc(N(CC(=O)NCC2CCCO2)C(=O)CCC(=O)Nc2cc(C)ccn2)cc1 (configuration not stated) — higher, 12.4%
- Cc1cccc(NS(=O)(=O)c2ccc(-c3cnc(C4CC4)o3)cc2)c1 — lower, -5.68%
- CC1C=CCC2C(=O)N(c3cccc(C(=O)N4CCCCCC4)c3)C(=O)C12 (configuration not stated) — lower, 5.39%
- Cc1ccc(-c2nn(C(C)(C)C)c3ncnc(N)c23)cc1 — the same, 11.5%
- CCOC(=O)C(CC)Sc1ncnc2c1nnn2-c1ccc(F)cc1 (configuration not stated) — lower, 11.2%
- CCOC(=O)c1c(NC(=S)NC(=O)/C=C/c2cccs2)sc(C)c1C — lower, -3.37%
- CCc1nnc(NS(=O)(=O)c2ccc(NC(=O)c3cccc(OC(F)(F)C(F)F)c3)cc2)s1 — lower, -13%
- COc1ccc(NC(=O)N(C)C[C@H]2Oc3ncc(C#C[C@@H](C)O)cc3C(=O)N([C@H](C)CO)C[C@H]2C)cc1 — lower, 1.42%
- Cc1ccc2c(c1)C1C[N+](C)(CC(=O)c3ccccc3)CCC1N2C(=O)c1ccccc1Cl (configuration not stated) — lower, -8.62%
- CC1CCc2c(sc(NC(=O)c3ccc(Cn4cc(Br)cn4)o3)c2C(N)=O)C1 (configuration not stated) — lower, 7.5%
- CN(C)c1ccc(/C=N/NC(=O)C(O)c2ccc(Br)cc2)cc1 (configuration not stated) — higher, 30.4%
- O=C(Nc1ccc(Br)c2cccnc12)c1ccc(Cn2cc([N+](=O)[O-])cn2)o1 — lower, 4.69%
- O=C(c1ccc(Cn2cc([N+](=O)[O-])cn2)o1)N1CCCC1 — lower, -17.2%
- O=C(NCCCN1CCCCC1)C1CCCN(c2ncnc3c2nc2n3CCCCC2)C1 (configuration not stated) — lower, -16.5%
- COc1ccc(OC)c(NC(=O)C2(C)CCN2C(=O)Cc2ccccc2)c1 (configuration not stated) — lower, 7.08%
- C=C(C)CNC(=S)/N=c1\scc(C)n1CC — higher, 13.2%
- Cc1ccc(/C=N/NC(=O)Cn2ccc(C(F)(F)F)n2)o1 — lower, 7.37%
- O=C(O)c1ccc(NN=CC2=C(N3CCOCC3)/C(=C/c3ccccc3)CC2)cc1 — higher, 22.9%
- COc1ccccc1C(=O)NC(=S)Nc1ccc(N2CCOCC2)cc1 — higher, 19.6%
- Cc1ccc(/C=N/NC(=O)Cn2nc(C)c(Br)c2C)o1 — lower, 5.47%
- CCOC(=O)CN(C(=O)CN1CCOCC1)c1ccc(Br)cc1 — lower, 9.62%
- Cn1c(SCC(=O)N2CCOCC2)nnc1-c1ccc(NC(=O)c2ccccc2F)cc1 — lower, 0%
- Cc1cccc(C(C)C)c1NC(=O)COC(=O)C1CC(=O)N(Cc2ccccc2)C1 (configuration not stated) — lower, -2.1%
- COc1ccc(CCNS(=O)(=O)c2cc3c(cc2C)NC(=O)CO3)cc1OC — lower, -4.31%
- CC1(C)CC(=O)C=C(NCc2ccncc2)C1 — lower, 0.7%
- O=C1/C(=C/c2ccc3c(c2)OCO3)Oc2cc(OCC(=O)N3CC(O)C[C@H]3C(=O)O)ccc21 (some centres not stated) — higher, 28.4%
- CCCNC(=O)N1CCC(c2ccc3c(c2)OCO3)CC1 — lower, -5.17%
- CN(C(=O)CCn1c(=S)oc2ccccc21)C1CCCCC1 — lower, 2.6%
- Cc1c(NS(=O)(=O)c2cccc(C(=O)Nc3ccc(SC(F)F)cc3)c2)c(=O)n(-c2ccccc2)n1C — lower, 0.43%
- O=C(Nc1ccccc1F)c1cc(S(=O)(=O)N2CCCCC2)cs1 — lower, -3.77%
- CC1(c2ccccc2)NC(=O)N(CC(=O)N2CC(=O)Nc3ccccc32)C1=O (configuration not stated) — lower, -7.8%
- O=C1CN(C(=O)CN2C(=O)NC3(CCCCC3)C2=O)c2ccccc2N1 — lower, 7.32%
- CSc1ccccc1NC(=O)CN(C)CC(=O)Nc1cccc(Br)c1 — lower, -2.5%
- CC1(C(=O)NS(=O)(=O)c2cccc(F)c2)CCN1C(=O)Cc1ccc(Cl)cc1Cl (configuration not stated) — lower, 1.79%
- O=C(COc1cc2oc(=O)c3c(c2cc1Cl)CCC3)NCCCN1CCOCC1 — higher, 21.4%
- COc1ccc(S(=O)(=O)NC(C)C(=O)NCc2ccncc2)cc1Cl (configuration not stated) — lower, -4.46%
- COC(=O)Cn1c(=NC(=O)CSCC(=O)Nc2cc(C)on2)sc2ccccc21 — lower, 3.99%
- CC(NC(=O)C(=O)Nc1nccs1)c1ccccc1 (configuration not stated) — lower, 9.56%
- O=C1C(=O)N(CCN2CCOCC2)C(c2cccc(Cl)c2)/C1=C(/O)c1ccc2c(c1)OCO2 (configuration not stated) — higher, 17.7%
- COCCN1C(=O)C(=O)/C(=C(/O)c2ccc(S(=O)(=O)N3CCOCC3)cc2)C1c1ccc(O)c(OC)c1 (configuration not stated) — lower, 5.9%
- COCCN1C(=O)C(=O)/C(=C(/O)c2ccc(S(=O)(=O)N3CCOCC3)cc2)C1c1ccc(OC)c(OC)c1 (configuration not stated) — lower, 9.09%
- CCOc1cc(C2/C(=C(/O)c3ccc(S(=O)(=O)N4CCCCC4)cc3)C(=O)C(=O)N2CCOC)ccc1O (configuration not stated) — lower, 0.74%
- COc1cccc(C2/C(=C(/O)c3ccc(F)cc3)C(=O)C(=O)N2CCN(C)C)c1 (configuration not stated) — lower, 10.2%
- Cc1ccc(C)c(NC(=O)NNC(=O)c2ccc3ccccc3c2O)c1 — higher, 12.5%
- CCOC(=O)C1CCN(S(=O)(=O)c2ccc3c(c2)N(C)C(=O)CC(=O)N3C)CC1 — lower, 6.72%
- O=C(CNCc1cccs1)Nc1cc(S(=O)(=O)N2CCCC2)ccc1Cl — lower, 2.39%
- O=C(NCc1nnc(SCC(=O)N2CCCc3ccccc32)o1)c1ccccc1F — lower, 11.2%
- CCOC(=O)c1c(C)n(C)c2ccc(OC)c(NS(=O)(=O)CC)c12 — lower, 2.65%
- Cc1ccccc1OCCOc1ccc([N+](=O)[O-])cc1/C=N/n1cnnc1 — lower, 3.11%
- Clc1cc(-c2ccc(/C=N/n3cnnc3)o2)ccc1Br — higher, 18.6%
- CCOC(=O)c1cc(S(=O)(=O)NCCc2ccc(OC)c(OC)c2)cn1C — lower, 1.68%
- COc1ccc(C)cc1N(C(=O)Cn1nnc(-c2ccc(C)o2)n1)C(C(=O)NC1CCCC1)c1ccncc1 (configuration not stated) — lower, -13.4%
- COCOc1cc(O)c(C(=O)/C=C/c2ccc(OCOC)c(OCOC)c2)c(OCOC)c1 — lower, 6.25%
- CCOc1ccc(NC(=S)NC(=O)/C=C/c2ccc(OC)cc2)c([N+](=O)[O-])c1 — higher, 11.6%
- Cc1ccc(C(=O)O)cc1N1C(=O)CCCC1=O — lower, 2.24%
- CCCN(CC(=O)Nc1ccccc1C)C(=O)c1ccc2[nH]c3c(c2c1)CC(C)CC3 (configuration not stated) — higher, 18.2%
- Oc1cccc(CCc2ccccn2)c1 — lower, 7.36%
- COc1ccc(CC(=O)c2ccc(O)cc2O)cc1OC — higher, 26.1%

With `CC(=O)C1=C(O)C(=O)N(c2ccc(S(N)(=O)=O)cc2)C1c1ccccc1F` (configuration not stated) the inhibition was 32.2% (active).
For `CC1CN/C(=C\C(=O)c2ccc(Br)cc2)C(=O)N1` (configuration not stated), the inhibition was 33.3% (active).
For `CCOC(=O)c1c(N)sc2c1CCCC2=O`, the inhibition was 36% (active).
For `CCc1nnc(NS(=O)(=O)c2ccc(NC(=S)NC(=O)/C=C/c3cccs3)cc2)s1`, the inhibition was 32.2% (active).
With `O=C(N/N=C/c1ccc2c(c1)OCO2)c1ccc(Cn2cc([N+](=O)[O-])cn2)o1` the inhibition was 43.3% (active).
For `CN(C)c1ccc(/C=N/NC(=O)c2ccc(Cn3cc(Br)cn3)o2)cc1`, the inhibition was 30.7% (active).
In the case of `Cc1ccc(/C=N/NC(=O)c2cc3ccccc3cc2O)o1`, the inhibition is reported as 34.5% (active).
For `O=C(NN=Cc1ccc(N2CCOCC2)cc1)c1cc2ccccc2cc1O`, the inhibition was 50.6% (active).
In the case of `O=C1/C(=C\c2ccc3c(c2)OCO3)N2CCC1CC2`, the inhibition is reported as 33.3% (active).
With `CC(=O)N1C(=O)C2(Nc3ccccc3N2)c2ccccc21` the inhibition was 34.1% (active).
For `CC(Oc1cc2oc(=O)c3c(c2cc1Cl)CCCC3)C(=O)NCc1ccncc1` (configuration not stated), the inhibition was 30.8% (active).
For `O=C1C(=O)N(CCCN2CCOCC2)C(c2ccc([N+](=O)[O-])cc2)/C1=C(\O)c1ccc2c(c1)OCCO2` (configuration not stated), the inhibition was 33.9% (active).
For `COCCN1C(=O)C(=O)/C(=C(/O)c2ccc(S(=O)(=O)N3CCCCC3)cc2)C1c1ccc(OC)c(OC)c1` (configuration not stated), the inhibition was 33.3% (active).
In the case of `COCCCN1C(=O)C(=O)/C(=C(/O)c2ccc(S(=O)(=O)N3CCOCC3)cc2)C1c1ccc(F)cc1` (configuration not stated), the inhibition is reported as 31% (active).
In the case of `Cc1cc([N+](=O)[O-])c(-c2ccc(/C=N/n3cnnc3)o2)cc1Cl`, the inhibition is reported as 34.8% (active).
In the case of `COc1ccc(/C=C/C(=O)c2cc(Br)ccc(=O)c2O)cc1`, the inhibition is reported as 55.6% (active).
With `O=C(Cc1ccccn1)c1ccc(O)cc1O` the inhibition was 33.6% (active).
